Only some compounds are listed: those with a hit (about 3.5% of all), similar ones and a draw of the others.
GPR151 ag – activates the human receptor GPR151. Q8TDV0. PathHunter beta-arrestin GPR151 cells, luminescence. activation, % at 11.2 µM. 650,000 tested, 1% active. AID 1508602; in the data active = activation above about 4.9%;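 also: 0% = median of compound wells and 100% = cells with positive control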
TEAD-YAP block – TEAD-YAP interaction inhibition; HEK-TIYL cells, TEAD-Gal4/YAP UAS-luciferase luminescence; inhibition, % at 9.12 µM; 640,000 tested, 1.4% active; in the data active = inhibition above about 32%;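 also: 0% = median of test compound wells and 100% = reference inhibitor wells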
FBW7 activator – human FBW7 E3 ligase activation, primary screen | Q969H0 | AlphaScreen FBW7–phospho-cyclin E peptide binding, activator screen | normalized activity (activation), % at 26.1 µM | 650,000 tested, 0.13% active; in the data active = normalized activity above about 1.9%;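 also: purified mutant Fbw7 with reduced substrate affinity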
MITF inh – human MITF inhibition, primary screen; inhibition, % at 2.6 µM; AlphaScreen MITF homodimerization, bead proximity signal; AID 1259374; O75030; 650,000 tested, 0.91% active; in the data active = inhibition above about 50%;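 also: 0% = vehicle wells with protein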
Target sequence (O75030 whole entry, looked up): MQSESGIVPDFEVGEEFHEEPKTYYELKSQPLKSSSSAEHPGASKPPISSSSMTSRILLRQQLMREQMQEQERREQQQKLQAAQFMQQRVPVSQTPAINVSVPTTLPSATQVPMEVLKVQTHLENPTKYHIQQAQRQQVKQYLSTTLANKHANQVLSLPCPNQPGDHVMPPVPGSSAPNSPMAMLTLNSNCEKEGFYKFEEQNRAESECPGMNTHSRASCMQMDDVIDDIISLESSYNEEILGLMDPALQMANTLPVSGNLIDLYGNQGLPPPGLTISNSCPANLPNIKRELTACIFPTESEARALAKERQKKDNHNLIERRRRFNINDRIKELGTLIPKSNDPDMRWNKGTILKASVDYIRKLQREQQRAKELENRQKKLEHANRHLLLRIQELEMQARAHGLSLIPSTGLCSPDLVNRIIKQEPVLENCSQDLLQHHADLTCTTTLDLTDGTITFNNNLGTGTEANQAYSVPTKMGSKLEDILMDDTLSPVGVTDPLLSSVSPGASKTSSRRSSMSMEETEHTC
Starred values were filed as active, the others as inactive.

Results for COc1ccc([N+](=O)[O-])cc1C=Nc1c(C)n(C)n(-c2ccccc2)c1=O ?
GPR151 ag: 0; TEAD-YAP block: -10; FBW7 activator: 0; MITF inh: -5

Results for COc1ccccc1-n1c(SCC(=O)Nc2cccc(F)c2)nnc1-c1cccnc1 ?
GPR151 ag: -1; TEAD-YAP block: 46*; FBW7 activator: 0; MITF inh: 4

How did COc1ccc(-c2cnc3c(Nc4ccccc4)nccn23)cc1 do in these assays?
GPR151 ag: 0; TEAD-YAP block: -2; FBW7 activator: 0; MITF inh: -9

What do the screens show for `O=C(CSc1nnc2c(n1)[nH]c1ccccc12)Nc1ccc(C(=O)N2CCCCC2)cc1`?
GPR151 ag: 1; TEAD-YAP block: 34*; FBW7 activator: 0; MITF inh: 10

How did Cc1cccc(NC(=O)CN2C(=O)N/C(=C/c3cccn3-c3ccccc3F)C2=O)c1 do in these assays?
GPR151 ag: -1; TEAD-YAP block: 14; FBW7 activator: 1; MITF inh: 6

How did COc1ccccc1C(=O)N/N=C/c1cc(Br)cc(OC)c1O do in these assays?
GPR151 ag: 0; TEAD-YAP block: -14; FBW7 activator: 0; MITF inh: 16

What do the screens show for `Oc1ccc(-c2cnn3c(NCc4cccs4)ccnc23)cc1`?
GPR151 ag: -1; TEAD-YAP block: 82*; FBW7 activator: 0; MITF inh: -29

What do the screens show for `Cc1ccc(-c2nc(CSCC(=O)O)c(C)o2)cc1`?
GPR151 ag: -1; TEAD-YAP block: 81*; FBW7 activator: 0; MITF inh: -3

Results for Cc1ccc(/C=c2/sc3nc4ccccc4n3c2=O)cc1 ?
GPR151 ag: -1; TEAD-YAP block: 73*; FBW7 activator: 0; MITF inh: -5

What do the screens show for `Cc1ccc(-n2nc3c(c2NC(=O)c2cc([N+](=O)[O-])ccc2Cl)CSC3)cc1`?
GPR151 ag: -1; TEAD-YAP block: 63*; FBW7 activator: 0; MITF inh: 5

What do the screens show for `CN(C)c1ccc(/C=C(\C(N)=O)c2nc3ccccc3[nH]2)cc1`?
GPR151 ag: -3; TEAD-YAP block: 83*; FBW7 activator: 0; MITF inh: -7

What do the screens show for `CCCc1nc(SCC(=O)NC)c2c(C)c(C)sc2n1`?
GPR151 ag: 0; TEAD-YAP block: -4; FBW7 activator: 0; MITF inh: 15

What do the screens show for `Cc1cccc(-n2ncc3c(N(CC(C)C)CC(C)C)ncnc32)c1`?
GPR151 ag: 2; TEAD-YAP block: -12; FBW7 activator: 0; MITF inh: 0

How did Cc1csc(NC(=O)CN2CCC(N3CCCCC3)CC2)n1 do in these assays?
GPR151 ag: 2; TEAD-YAP block: 4; FBW7 activator: 0; MITF inh: 6

What do the screens show for `CCOC(=O)C1(C)OC12CCOC(C)(C)C2` (centres undefined)?
GPR151 ag: 2; TEAD-YAP block: 3; FBW7 activator: 0; MITF inh: 2

Results for C[C@@H]1O[C@@H](OC[C@H]2O[C@@H](Oc3c(-c4ccc(O)c(O)c4)oc4cc(O)cc(O)c4c3=O)[C@H](O)[C@@H](O)[C@@H]2O)[C@H](O)[C@H](O)[C@H]1O ?
GPR151 ag: -1; TEAD-YAP block: 3; FBW7 activator: 0; MITF inh: 83*

Results for O=C1NC(c2ccccc2)=N/C1=C\c1cccc2ccccc12 ?
GPR151 ag: 1; TEAD-YAP block: -13; FBW7 activator: 0; MITF inh: -1

How did O=S(=O)(c1ccc(N=Cc2ccccc2O)cc1)N1CCOCC1 do in these assays?
GPR151 ag: 0; TEAD-YAP block: -11; FBW7 activator: 0; MITF inh: 8

What do the screens show for `Nc1ncnc(N/N=C/c2cccnc2)c1[N+](=O)[O-]`?
GPR151 ag: -3; TEAD-YAP block: 20; FBW7 activator: 0; MITF inh: -1

Results for O=C(CCC(=O)N/N=C\c1ccccn1)N/N=C\c1ccccn1 ?
GPR151 ag: 1; TEAD-YAP block: 10; FBW7 activator: 0; MITF inh: 21

How did Cc1ccc(Cl)cc1N1CCN(C(=O)c2coc(=O)c3ccccc23)CC1 do in these assays?
GPR151 ag: 1; TEAD-YAP block: 61*; FBW7 activator: 0; MITF inh: -10

How did O=c1c(CN2CCN(Cc3ccccc3)CC2)coc2ccccc12 do in these assays?
GPR151 ag: -2; TEAD-YAP block: 67*; FBW7 activator: 0; MITF inh: 43

Results for COc1ccc(/C=C/C(=O)N2CCc3ccccc32)cc1 ?
GPR151 ag: -7; TEAD-YAP block: 74*; FBW7 activator: 0; MITF inh: 8

How did COc1ccc(C(=O)Nc2cc(C)ccc2O)cc1 do in these assays?
GPR151 ag: -9; TEAD-YAP block: 44*; FBW7 activator: 0; MITF inh: -5

What do the screens show for `O=C(CSc1cc(N2CCOCC2)ncn1)c1cccs1`?
GPR151 ag: -7; TEAD-YAP block: 73*; FBW7 activator: 0; MITF inh: 1

How did CN(C)c1ccc(C(CNS(=O)(=O)c2ccccc2Cl)N(C)C)cc1 (centres undefined) do in these assays?
GPR151 ag: -1; TEAD-YAP block: 3; FBW7 activator: 0; MITF inh: 20

Results for COc1ccc(NC(=O)CSc2nnc(CNC(=O)c3cc(OC)c(OC)c(OC)c3)n2-c2cc(OC)ccc2OC)cc1 ?
GPR151 ag: 0; TEAD-YAP block: 5; FBW7 activator: 0; MITF inh: 6

What do the screens show for `OCCC#Cc1ccc(CN2CCCC(N3CCOCC3)C2)cc1` (centres undefined)?
GPR151 ag: 0; TEAD-YAP block: 2; FBW7 activator: 0; MITF inh: 2

Results for Nc1nonc1-c1nc2ccccc2n1CC(=O)Nc1ccccc1C(F)(F)F ?
GPR151 ag: -1; TEAD-YAP block: 34*; FBW7 activator: 0; MITF inh: 3

Results for COc1ccc(CC(=O)NCCCN(C)Cc2ccccc2)cc1 ?
GPR151 ag: -1; TEAD-YAP block: 9; FBW7 activator: 0; MITF inh: -3

Results for CC(=O)c1ccc(NC(=O)C(C)SCC(=O)Nc2ccccc2F)cc1 (centres undefined) ?
GPR151 ag: -2; TEAD-YAP block: -15; FBW7 activator: 0; MITF inh: 22

Results for CCOC(=O)c1c(-c2ccccc2)oc2ccc(NS(=O)(=O)c3ccc(OC)cc3)cc12 ?
GPR151 ag: 4; TEAD-YAP block: 57*; FBW7 activator: 0; MITF inh: -4

Results for N#Cc1ccccc1NC(=O)COC(=O)c1ccc2c(c1)C(=O)N(c1ccc(F)cc1)C2=O ?
GPR151 ag: 0; TEAD-YAP block: -1; FBW7 activator: 0; MITF inh: -37

What do the screens show for `CCOC(=O)c1ccc(N=CC2=C(O)c3ccccc3C2=O)cc1`?
GPR151 ag: -1; TEAD-YAP block: 48*; FBW7 activator: 0; MITF inh: 2

Source: PubChem
